# Screens: PubChem BioAssay, National Center for Advancing Translational Sciences (NCATS)
# Rows were chosen to be rich in hits. Some 17% of all compounds tested hit in one or more screens of this group.
# HT1080-NT tox = kills 2HG-producing HT-1080-NT fibrosarcoma cells; 360,000 tested, 1.6% active; AID 686970; HT-1080-NT fibrosarcoma viability, CellTiter-Glo ATP luminescence, 48 h; Potency, µM (highest dose often 46.1 µM), inactives show at the top dose activity, negative = less viability, actives largely listed as cytotoxic;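 note: NT is the 2HG producing partner of a matched IDH1 knockdown line; 0% = DMSO-treated cells and -100% = media-only wells without cells; nearly all actives have a fitted effect of over 55% in size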
#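 Viability of the 2HG-overproducing fibrosarcoma line after 48 hours of compound exposure at 37 degrees C was determined by luminescence with CellTiter-Glo, and concentration-effect curves were then fitted and categorized.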
# TGFb inhibitor = blocks TGF-b signaling; HepG2 CAGA-GFP TGF-b/SMAD3 reporter, GFP fluorescence, 18 h; TGF-beta stimulated, 500 pg/mL final; Potency, µM (series often up to 46.1 µM), for inactives: at the highest dose activity, negative = inhibition, hits mostly inhibitors; 410,000 tested, 1.2% active; AID 588855; note: % is set by controls: 0 for no effect and ±100 for the full control effect; nearly all actives have a fitted effect of over 65% in size
#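 Inhibition was scored as loss of TGF-beta-induced (500 pg/mL final, 18 hours, 37 degrees C) GFP in HEPG2 cells carrying a CAGA-GFP reporter, in DMEM with 1% FBS. Well GFP was summed per cell; Activity was normalised to unstimulated and stimulated DMSO wells, then concentration-response fitting.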
# HT1080 IDH1KD tx = HT-1080 IDH1 knockdown cell toxicity (counter line); 360,000 tested, 2% active; HT-1080 IDH1 knockdown viability, ATP luminescence, 48 h; AID 686971; Potency, µM (titrated, usually from 46.1 µM), inactives show top-dose activity, negative = toxicity, most hits filed as cytotoxic;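 note: 0% = DMSO wells and -100% = cell-free medium wells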
#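 % activity derives from luminescence (CellTiter-Glo), normalised to DMSO and no-cell wells. HT-1080-IDH1KD cells, 750/well, had 48 h compound exposure at 37 °C.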
# HepG2 tox = counter-screen for TGF-b inhibitors: cytotoxicity in HepG2 cells | HepG2 CAGA-GFP viability, ATP luminescence, 18 h | 410,000 tested, 0.76% active | Potency, µM (doses to about 46.1 µM), for inactives: at the highest dose activity change, negative = cytotoxicity, usual class: cytotoxic
#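 HepG2 CAGA-GFP cells (1000/well, DMEM with 1% FBS) received compound, then TGF-beta at 500 pg/mL final, and were incubated 18 hours at 37 degrees C. Viability was read by CellTiter-Glo luminescence. Media-only wells were set as complete cell-killing and DMSO as no toxicity.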
# DT40 TDP1 no CPT = qHTS for Inhibitors of human tyrosyl-DNA phosphodiesterase 1 (TDP1): qHTS in cells in absence of CPT. DT40 Tdp1-/- hTDP1 cells, no CPT, ATP luminescence, 48 h. Potency, µM (doses to about 46.2 µM), without a hit: at the highest dose activity change, negative = growth inhibition, usual class: inhibitors. 420,000 tested, 15% active. AID 686978, 2013; note: % is set by controls: 0 for no effect and ±100 for the full control effect; nearly all actives have a fitted effect of over 55% in size
#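 Chicken DT40 Tdp1-/- cells complemented with human TDP1, screened without camptothecin (DMSO vehicle only), 400 cells/well. Compounds pin-transferred, cells incubated at 37 °C for at least 48 hr. Growth read as ATP-dependent luminescence (CellTiter-Glo, 30 min at RT).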
# DT40 TDP1 CPT = growth inhibition of DT40 Tdp1-/-;hTDP1 cells with camptothecin (screen for TDP1 inhibitors); 420,000 tested, 12% active; chicken DT40 Tdp1-/-;hTDP1 cells + 20 nM CPT, ATP luminescence, 48 h; Potency, µM (highest dose often 46.2 µM), without a hit: at the top dose activity change, negative = growth inhibition, usual class: inhibitors; note: % is set by controls: 0 for no effect and ±100 for the full control effect; nearly all actives have a fitted effect of over 55% in size
#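 Chicken DT40 Tdp1-/- cells stably complemented with human TDP1 were seeded at 400 cells/well in medium containing 20 nM camptothecin, exposed to pin-transferred compounds, and grown at 37 °C for at least 48 hr. Viability was read as ATP luminescence.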
# * = called active by the depositor; ? = inconclusive; . = no result given; [ ] = remark or other dose. Calls come from the whole dose curve; as a rule, active = well fitted curve in the direction sought with a large enough effect; inconclusive = small, poorly fitted or top-dose-only effect, or another doubt; inactive = no such curve, though single readings can be large; an effect the other way counts as inactive or inconclusive. Potency is the fitted concentration of half-maximal effect.
SMILES,HT1080-NT tox,TGFb inhibitor,HT1080 IDH1KD tx,HepG2 tox,DT40 TDP1 no CPT,DT40 TDP1 CPT
Cc1ccc(-c2cc3nn(-c4ccccc4)c(N)c3c(=O)o2)cc1,?,1.1%,-11.3%,-15.2%,20.6µM*,?
CCOC(=O)CSc1nc2sc3c(c2c(=O)n1-c1ccc(OCC)cc1)CCN(C)C3,-2.4%,-24.5%,1.6%,-0.1%,23.1µM*,?
O=C(Nc1cccc(Cl)c1)C1CCN(S(=O)(=O)Cc2ccccc2)CC1,.,-0.2%,.,6.0%,?,-7.0%
O=C(NNC(=O)c1cc([N+](=O)[O-])ccc1Cl)c1cccs1,0.8%,-17.5%,0.2%,-5.3%,-9.3%,11.7%
CCn1c(CSCc2ccc(C)cc2)nnc1SCC(=O)N1CCN(c2ccccc2)CC1,-4.5%,?,?,-10.8%,20.6µM*,-51.9%
c1cc2c3c(c1)CCC[N+]3(C1CCCCC1)CCC2,.,-24.7%,.,-10.8%,?,?
OC(CNc1nc(-c2cccnc2)nc2ccccc12)c1ccccc1 (stereo unspecified),?,-27.5%,?,-33.8%,23.1µM*,14.6µM*
O=c1c2ccccc2nc(COc2ccccc2)n1/N=C/c1cc([N+](=O)[O-])ccc1O,-25.1%,-24.5%,-28.2%,-25.8%,13µM*,6.51µM*
O=C(Nc1ccc(Cl)cc1)N1CCCN(Cc2ccccc2F)C1,?,7.4%,12.6µM*,-53.9%,?,25.1µM*
O=S(=O)(Nc1ccc(F)cc1F)c1ccc(-n2cccn2)cc1,.,0.0%,.,-15.4%,?,16.4µM*
CS(=O)(=O)Nc1ccccc1C(=O)Nc1cccc(Cl)c1,?,?,1.7%[9.24 µM],-22.3%,23.1µM*,?
CCCCNC(=O)/C(C#N)=C/c1ccc(-c2ccc(S(=O)(=O)N3CCOCC3)cc2)o1,-1.9%,-9.6%,-5.3%,-66.6%,10.3µM*,7.31µM*
CN1C(=O)C2(OCC(C)([N+](=O)[O-])CO2)c2ccccc21 (stereo unspecified),2.0%,22.0%,4.0%,-7.7%,-10.6%,-2.5%
O=C(NCc1ccccc1)C(c1ccc(-c2ccccc2)cc1)N1CCN(CCN2CCOCC2)CC1 (stereo unspecified),?,.,?,.,20.6µM*,16.4µM*
Cc1ccc(NS(=O)(=O)c2ccc(-n3cccn3)cc2)cc1Cl,-1.4%,?,-5.4%,-52.0%,?,?
CC(C)c1ccc(CN2CCC2(C)C(=O)Nc2cnc3ccccc3c2)cc1 (stereo unspecified),?,-29.6%,?,-12.8%,25.9µM*,18.4µM*
CCNc1nc(CN2CCOCC2)nc2sc3c(c12)CCC3,-2.1%,?,3.1%,-23.8%,-28.8%,0.0%
CCC(=O)Nc1ccc(-c2nnc(SCC(=O)NCC3CCCO3)n2C)cc1 (stereo unspecified),6.4%,-7.1%,3.2%,1.7%,13.5%,3.9%
COc1ccc(-c2cc(C(=O)Nc3ccc(O)cc3)c3ccccc3n2)cc1OC,?,-9.6%,-29.1%,-19.6%,1.46µM*,10.3µM*
CCC(C)Sc1ccc([C@H]2N[C@@](C)(C(=O)OC)[C@H]3C(=O)N(CC)C(=O)[C@@H]23)cc1 (stereo partly specified),5.4%,?,11.7%,1.4%,18.4µM*,16.4µM*
CN1CCc2c1nc1ccccc1c2N (tested in a mixture with another compound),3.2%,2.1%,-1.6%,-3.0%,-0.4%,12.1%
N#Cc1cnc2c(-c3ccccc3)c(-c3ccccc3)nn2c1N,-0.6%,?,-22.6%,8.1%,18.4µM*,23.1µM*
COc1ccccc1-n1cc(-c2ccc(C)cc2)nc1S(=O)(=O)CC(=O)Nc1ccccc1C(F)(F)F,.,?,.,-3.2%,16.4µM*,?
COc1ccc(NS(=O)(=O)c2csc(C(=O)N3CCCC3)c2)cc1,16.2%,-1.8%,-0.5%,0.5%,?,-27.9%
CCC1C(=O)NCCN1Cc1ccc2c(c1)CN(Cc1ccc(F)c(OC)c1)CCO2 (stereo unspecified),.,.,.,.,-7.5%,-6.2%[9.04 µM]
SMILES,HT1080-NT tox,TGFb inhibitor,HT1080 IDH1KD tx,HepG2 tox,DT40 TDP1 no CPT,DT40 TDP1 CPT
CC(=NNC(=S)N1CCN(c2ccccn2)CC1)c1nccs1,-18.8%,?,?,1.3%,0.0164µM*,0.0146µM*
CCc1ccc(NC(=O)c2sc3nc(C)cc(C)c3c2NC(=O)c2ccccc2OC)cc1,.,0.9%,.,-60.9%,.,.
O=C(COC(=O)c1ccc(S(=O)(=O)NCc2ccco2)cc1)c1ccccc1,9.8%,3.5%,8.5%,-1.9%,-19.2%,9.9%
CC(C)CC1C(=O)N(Cc2cn(Cc3ccco3)nn2)CCS(=O)(=O)N1Cc1ccc(-c2ccc(F)nc2)cc1 (stereo unspecified),-21.3%,?,-29.3%,-26.6%,23.1µM*,?
CC(C)c1onc(C(=O)N2CCN(C(c3ccccc3)c3ccccc3)CC2)c1[N+](=O)[O-],-2.7%,13.5%,-5.2%,-23.3%,?,?
Cc1cccc(C(=O)CC(=O)c2cc(Cl)ccc2O)c1,?,?,?,-91.6%,4.11µM*,3.26µM*
COc1ccc(C)cc1NC(=O)/C=C/c1ccc(OC)c(S(=O)(=O)N2CCOCC2)c1,3.0%[9.24 µM],-14.5%,-3.4%,-17.6%,-0.9%,-25.5%
CCOc1ccccc1NC(=O)CN(C)S(=O)(=O)c1ccc2nc(C)sc2c1,.,.,.,-12.9%,-28.3%,-6.0%
O=C(O)CCCCCn1c(O)c(C=C2N=c3ccccc3=N2)sc1=S,-1.9%,?,-10.7%,4.6%,2.8%,2.6%
CCOC(=O)C1(CCc2ccccc2)CCN(C(=O)CN2CCOC2=O)CC1,-2.8%,1.6%,13.6%,1.6%,-11.6%,-6.4%
CCCCCCSc1ccc([C@H]2N[C@@](CC(C)C)(C(=O)OC)[C@H]3C(=O)N(C)C(=O)[C@@H]23)cc1,-13.5%,-15.7%,-7.9%,-5.0%,?,?
COc1ccc([C@H]2CC(=O)C=C(c3ccc4ncccc4c3)C2)cc1OC,-4.4%,0.6%,-4.7%,-0.8%,20.6µM*,?
COc1cc2oc(=O)cc(-c3cccc(-c4ccc(C(F)(F)F)cc4)c3)c2c(OC)c1OC,-2.2%,?,-1.8%,-27.7%,14.6µM*,23.1µM*
CCOC(=O)c1c(N)sc2c(OCC)c(Br)ccc12,?,?,?,-26.2%,?,?
O=C(Nc1cccc(OCC(=O)N2CCOCC2)c1)c1ccc(C(F)(F)F)cc1,-10.5%,-3.4%,-12.3%,5.9%,-28.8%,-15.5%
COCCCNC(=O)c1ccccc1N(Cc1ccccc1)S(=O)(=O)c1ccc(OC)cc1,?,-25.7%,-2.5%,-6.9%,20.6µM*,?
